Test results taken from PubChem BioAssay AID1159580 (chemical genetic matrix, 2015).
“And” between values parts separate entries of the source, which are not always exact repeats. Identical values can stand only once. In all, about 5,500 compounds went through this assay and about 2,000 (36%) were called active. About 18% were inconclusive and are not listed. No stated cut-off is given here; in the data, active means normalized growth mostly below about 0.91 (no sharp cut-off); inconclusive means no clear call, values can overlap the other calls; inactive means mostly above about 0.92. The list shows a part of the results.

Assay: chemical genetic growth profiling, strain panel (AID 1159580);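 further: tested at 20 µM; growth read once vehicle control cultures reached saturation at 30 °C; 1 = growth at the plate median or of vehicle wells; lower values mean less growth of the strain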
Details: growth OD

Measured: normalized growth

CCN(CC)CCOC(=O)C(c1ccccc1)C1CCCCC1 (configuration not stated)
inactive: S. cerevisiae deletion strains, locus YAL013W, strain DEP1, active compounds read low 1 | S. cerevisiae deletion strains, locus YBR021W, strain FUR4, active compounds read low 1 | S. cerevisiae deletion strains, locus YBR229C, strain ROT2, active compounds read low 1 | S. cerevisiae deletion strains, locus YCL029C, strain bik1, active compounds read low 0.958 | S. cerevisiae deletion strains, locus YDL035C, strain GPR1, active compounds read low 0.999 | S. cerevisiae deletion strains, locus YDL074C, strain BRE1, active compounds read low 0.948 | S. cerevisiae deletion strains, locus YDL101C, strain DUN1, active compounds read low 0.983 | S. cerevisiae deletion strains, locus YDL134C, strain PPH21, active compounds read low 1.01 | S. cerevisiae deletion strains, locus YDL185W, strain tfp1, active compounds read low 0.946 | S. cerevisiae deletion strains, locus YDL192W, strain arf1, active compounds read low 0.971 | S. cerevisiae deletion strains, locus YDR101C, strain arx1, active compounds read low 0.964 | S. cerevisiae deletion strains, locus YDR150W, strain NUM1, active compounds read low 0.989 | S. cerevisiae deletion strains, locus YDR162C, strain NBP2, active compounds read low 0.99 | S. cerevisiae deletion strains, locus YDR318W, strain mcm21, active compounds read low 0.97 | S. cerevisiae deletion strains, locus YDR388W, active compounds read low 0.948 | S. cerevisiae deletion strains, locus YDR502C, strain sam2, active compounds read low 0.998 | S. cerevisiae deletion strains, locus YEL061C, strain CIN8, active compounds read low 0.999 | S. cerevisiae deletion strains, locus YER110C, active compounds read low 0.973 | S. cerevisiae deletion strains, locus YER155C, strain BEM2, active compounds read low 1 | S. cerevisiae deletion strains, locus YER167W, strain BCK2, active compounds read low 1.01 | S. cerevisiae deletion strains, locus YGL078C, strain dbp3, active compounds read low 0.99 | S. cerevisiae deletion strains, locus YGL086W, strain mad1, active compounds read low 1.02 | S. cerevisiae deletion strains, locus YGL248W, strain PDE1, active compounds read low 1.01 | S. cerevisiae deletion strains, locus YGR078C, strain PAC10, active compounds read low 0.966 | S. cerevisiae deletion strains, locus YGR135W, strain pre9, active compounds read low 0.968 | S. cerevisiae deletion strains, locus YGR229C, strain SMI1, active compounds read low 0.972 | S. cerevisiae deletion strains, locus YGR252W, strain gcn5, active compounds read low 1.11 | S. cerevisiae deletion strains, locus YHR030C, strain SLT2, active compounds read low 0.995 and 1.06 | S. cerevisiae deletion strains, locus YHR079C, strain IRE1 (second series), active compounds read low 0.964 | S. cerevisiae deletion strains, locus YHR079C, strain IRE1, active compounds read low 1.04 | S. cerevisiae deletion strains, locus YHR094C, strain hxt1, active compounds read low 0.975 | S. cerevisiae deletion strains, locus YHR129C, strain ARP1, active compounds read low 0.992 | S. cerevisiae deletion strains, locus YHR200W, strain rpn10, active compounds read low 0.975 | S. cerevisiae deletion strains, locus YIL066C, strain RNR3, active compounds read low 0.984 | S. cerevisiae deletion strains, locus YIL073C, strain SPO22, active compounds read low 0.958 | S. cerevisiae deletion strains, locus YIL125W, strain kgd1, active compounds read low 0.986 | S. cerevisiae deletion strains, locus YIR030C, strain dcg1, active compounds read low 0.981 | S. cerevisiae deletion strains, locus YJL095W, strain BCK1, active compounds read low 0.938 and 1.05 | S. cerevisiae deletion strains, locus YJL134W, strain LCB3, active compounds read low 0.998 | S. cerevisiae deletion strains, locus YJL168C, strain set2, active compounds read low 0.966 | S. cerevisiae deletion strains, locus YJL187C, strain SWE1 (second series), active compounds read low 0.969 | S. cerevisiae deletion strains, locus YJR043C, strain POL32, active compounds read low 0.991 | S. cerevisiae deletion strains, locus YJR066W, strain TOR1, active compounds read low 1 | S. cerevisiae deletion strains, locus YJR075W, strain HOC1, active compounds read low 0.954 | S. cerevisiae deletion strains, locus YKL009W, strain mrt4, active compounds read low 0.962 | S. cerevisiae deletion strains, locus YKL068W, active compounds read low 0.978 | S. cerevisiae deletion strains, locus YKL085W, strain MDH1 (second series), active compounds read low 0.97 | S. cerevisiae deletion strains, locus YKL085W, strain MDH1, active compounds read low 0.97 | S. cerevisiae deletion strains, locus YKL190W, strain CNB1, active compounds read low 0.989 | S. cerevisiae deletion strains, locus YKR001C, strain vps1, active compounds read low 0.999 | S. cerevisiae deletion strains, locus YLR039C, strain RIC1, active compounds read low 1.12 | S. cerevisiae deletion strains, locus YLR058C, strain SHM2, active compounds read low 1 | S. cerevisiae deletion strains, locus YLR102C, strain apc9, active compounds read low 0.983 | S. cerevisiae deletion strains, locus YLR113W, strain HOG1, active compounds read low 1.02 | S. cerevisiae deletion strains, locus YLR262C, strain YPT6, active compounds read low 1.12 | S. cerevisiae deletion strains, locus YLR268W, strain sec22, active compounds read low 0.906 | S. cerevisiae deletion strains, locus YLR330W, strain CHS5, active compounds read low 1 | S. cerevisiae deletion strains, locus YLR342W, strain FKS1 (second series), active compounds read low 1.02 | S. cerevisiae deletion strains, locus YLR371W, strain rom2, active compounds read low 0.962 | S. cerevisiae deletion strains, locus YLR418C, strain cdc73, active compounds read low 0.931 | S. cerevisiae deletion strains, locus YML016C, strain PPZ1, active compounds read low 1 | S. cerevisiae deletion strains, locus YML032C, strain rad52, active compounds read low 0.948 | S. cerevisiae deletion strains, locus YML124C, strain tub3, active compounds read low 0.977 | S. cerevisiae deletion strains, locus YMR078C, strain ctf18, active compounds read low 0.949 | S. cerevisiae deletion strains, locus YMR223W, strain ubp8, active compounds read low 1.01 | S. cerevisiae deletion strains, locus YMR263W, strain SAP30, active compounds read low 0.969 | S. cerevisiae deletion strains, locus YMR307W, strain GAS1, active compounds read low 1.23 | S. cerevisiae deletion strains, locus YNL067W, strain RPL9B, active compounds read low 0.965 | S. cerevisiae deletion strains, locus YNL128W, strain TEP1, active compounds read low 0.98 | S. cerevisiae deletion strains, locus YNL153C, strain GIM3, active compounds read low 0.973 | S. cerevisiae deletion strains, locus YNL183C, strain NPR1, active compounds read low 0.983 | S. cerevisiae deletion strains, locus YNL233W, strain BNI4, active compounds read low 0.99 | S. cerevisiae deletion strains, locus YNL250W, strain rad50, active compounds read low 0.992 | S. cerevisiae deletion strains, locus YNL271C, strain bni1, active compounds read low 0.974 | S. cerevisiae deletion strains, locus YNL298W, strain CLA4, active compounds read low 0.969 | S. cerevisiae deletion strains, locus YNL307C, strain MCK1, active compounds read low 0.978 | S. cerevisiae deletion strains, locus YNL322C, strain KRE1, active compounds read low 0.988 | S. cerevisiae deletion strains, locus YNR052C, strain pop2, active compounds read low 0.952 | S. cerevisiae deletion strains, locus YOL006C, strain TOP1, active compounds read low 0.94 | S. cerevisiae deletion strains, locus YOL012C, strain htz1 1.03 | S. cerevisiae deletion strains, locus YOL147C, strain pex11, active compounds read low 0.976 | S. cerevisiae deletion strains, locus YOR061W, strain CKA2, active compounds read low 0.993 | S. cerevisiae deletion strains, locus YOR069W, strain VPS5, active compounds read low 1 | S. cerevisiae deletion strains, locus YOR136W, strain idh2, active compounds read low 0.981 | S. cerevisiae deletion strains, locus YOR144C, strain elg1, active compounds read low 0.981 | S. cerevisiae deletion strains, locus YOR184W, strain ser1, active compounds read low 0.97 | S. cerevisiae deletion strains, locus YOR231W, strain MKK1, active compounds read low 1.04 | S. cerevisiae deletion strains, locus YOR316C, strain cot1, active compounds read low 0.955 | S. cerevisiae deletion strains, locus YPL055C, strain LGE1, active compounds read low 0.959 | S. cerevisiae deletion strains, locus YPL241C, strain CIN2, active compounds read low 1 | S. cerevisiae deletion strains, locus YPL256C, strain CLN2, active compounds read low 1.06 | S. cerevisiae deletion strains, locus YPR119W, strain clb2, active compounds read low 0.964 | S. cerevisiae deletion strains, locus YPR141C, strain kar3, active compounds read low 0.975 | S. cerevisiae deletion strains, locus YPR163C, strain tif3, active compounds read low 0.961 | S. cerevisiae deletion strains, locus YPR167C, strain met16, active compounds read low 0.96 | S. cerevisiae deletion strains, strain wtn01, active compounds read low 0.938 | S. cerevisiae strains, strain wild type, active compounds read low 0.995
